Source: paper PMC11062922 (Nature Chemical Biology, 2023)
Read-outs that look alike come from different tables or passages of the source.

Columns and labels:
AAK1 = system: AAK1; parameters: species or system human, MV4-11 + K-562 + COLO205 + SK-N-BE2 + OVCAR-8; details: read-out: apparent Kd; compound concentrations: 100 nM and 1000 nM (sheet 'Samples'), CATDS: 1.17801193164304E-2; n = 1
BMP2K = system: BMP2K; parameters: species or system human, MV4-11 + K-562 + COLO205 + SK-N-BE2 + OVCAR-8; details: read-out: apparent Kd; compound concentrations: 100 nM and 1000 nM (sheet 'Samples'), CATDS: 9.0184479884945195E-3; n = 1
CLK1 = system: CLK1; parameters: species or system human, MV4-11 + K-562 + COLO205 + SK-N-BE2 + OVCAR-8; details: read-out: apparent Kd; compound concentrations: 100 nM and 1000 nM (sheet 'Samples'), CATDS: 2.2055974074076602E-2; n = 1
CLK4 = system: CLK4; parameters: species or system human, MV4-11 + K-562 + COLO205 + SK-N-BE2 + OVCAR-8; details: read-out: apparent Kd; compound concentrations: 100 nM and 1000 nM (sheet 'Samples'), CATDS: 1.3138431378969501E-2; n = 1
CSNK2A1;CSNK2A3 = system: CSNK2A1;CSNK2A3; parameters: species or system human, MV4-11 + K-562 + COLO205 + SK-N-BE2 + OVCAR-8; details: read-out: apparent Kd, compound concentrations: 100 nM and 1000 nM (sheet 'Samples'), n = 1
CSNK2A2 = system: CSNK2A2; parameters: species or system human, MV4-11 + K-562 + COLO205 + SK-N-BE2 + OVCAR-8; details: read-out: apparent Kd, compound concentrations: 100 nM and 1000 nM (sheet 'Samples'), n = 1
FLT4 = system: FLT4; parameters: species or system human, MV4-11 + K-562 + COLO205 + SK-N-BE2 + OVCAR-8; details: read-out: apparent Kd; compound concentrations: 100 nM and 1000 nM (sheet 'Samples'), CATDS: 8.8646184270887406E-3; n = 1
GAK = system: GAK; parameters: species or system human, MV4-11 + K-562 + COLO205 + SK-N-BE2 + OVCAR-8; details: read-out: apparent Kd; compound concentrations: 100 nM and 1000 nM (sheet 'Samples'), CATDS: 2.44642148870544E-2; n = 1
GSK3A = system: GSK3A; parameters: species or system human, MV4-11 + K-562 + COLO205 + SK-N-BE2 + OVCAR-8; details: read-out: apparent Kd, n = 1
GSK3B = system: GSK3B; parameters: species or system human, MV4-11 + K-562 + COLO205 + SK-N-BE2 + OVCAR-8; details: read-out: apparent Kd, n = 1
MELK = system: MELK; parameters: species or system human, MV4-11 + K-562 + COLO205 + SK-N-BE2 + OVCAR-8; details: read-out: apparent Kd; compound concentrations: 100 nM and 1000 nM (sheet 'Samples'), CATDS: 8.4068419636258301E-3; n = 1
NUAK1 = system: NUAK1; parameters: species or system human, MV4-11 + K-562 + COLO205 + SK-N-BE2 + OVCAR-8; details: read-out: apparent Kd; compound concentrations: 100 nM and 1000 nM (sheet 'Samples'), CATDS: 1.3178024386402599E-2; n = 1
PAK4 = system: PAK4; parameters: species or system human, MV4-11 + K-562 + COLO205 + SK-N-BE2 + OVCAR-8; details: read-out: apparent Kd, n = 1
PKN1 = system: PKN1; parameters: species or system human, MV4-11 + K-562 + COLO205 + SK-N-BE2 + OVCAR-8; details: read-out: apparent Kd, n = 1
PKN3 [1] = system: PKN3; parameters: species or system human, MV4-11 + K-562 + COLO205 + SK-N-BE2 + OVCAR-8; details: read-out: apparent Kd, n = 1;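 on IC50: NanoBRET target engagement in HEK293T cells transiently expressing full-length PKN3 with C-terminal NanoLuc, displacement of fluorescent tracer K5 (500 nM), BRET read after 2 h equilibration at 37 °C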
Q6ZSR9 = Q6ZSR9 (human, UniProt Q6ZSR9); parameters: species or system MV4-11 + K-562 + COLO205 + SK-N-BE2 + OVCAR-8; details: read-out: apparent Kd; compound concentrations: 100 nM and 1000 nM (sheet 'Samples'), CATDS: 1.1627061095110299E-2; n = 1
Sequence of Q6ZSR9 (Q6ZSR9 whole entry, looked up): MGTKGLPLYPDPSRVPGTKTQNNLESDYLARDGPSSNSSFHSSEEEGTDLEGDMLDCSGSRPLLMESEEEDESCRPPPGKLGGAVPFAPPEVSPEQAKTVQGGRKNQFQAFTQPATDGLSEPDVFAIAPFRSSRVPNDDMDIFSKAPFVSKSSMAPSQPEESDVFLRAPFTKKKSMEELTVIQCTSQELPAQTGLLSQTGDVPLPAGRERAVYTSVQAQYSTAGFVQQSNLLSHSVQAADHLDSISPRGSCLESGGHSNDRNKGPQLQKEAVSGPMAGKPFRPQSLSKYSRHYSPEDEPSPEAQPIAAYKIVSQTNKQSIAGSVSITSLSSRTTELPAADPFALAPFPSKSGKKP

RET = system: RET; parameters: species or system human, MV4-11 + K-562 + COLO205 + SK-N-BE2 + OVCAR-8; details: read-out: apparent Kd; compound concentrations: 100 nM and 1000 nM (sheet 'Samples'), CATDS: 1.2674098851270001E-2; n = 1
SIK2 = system: SIK2; parameters: species or system human, MV4-11 + K-562 + COLO205 + SK-N-BE2 + OVCAR-8; details: read-out: apparent Kd, compound concentrations: 100 nM and 1000 nM (sheet 'Samples'), n = 1
PKN3 [2] = details: hek293t cells
[3] = compound concentrations:100 nM and 1000 nM (sheet 'Samples')

Compound: Clc1cc(Cl)cc(Nc2ccnc(Nc3cc(Cl)cc(Cl)c3)n2)c1 [GSK175726A]
- potency estimated from few doses (AAK1): 460 nM
- potency estimated from few doses (BMP2K): 1240 nM
- potency estimated from few doses (CLK1): 111 nM
- potency estimated from few doses (CLK4): 338 nM
- potency estimated from few doses (CSNK2A1;CSNK2A3; CATDS: 1.0484195430571001E-2): 672 nM
- potency estimated from few doses (CSNK2A2; CATDS: 1.04904160104555E-2): 671 nM
- potency estimated from few doses (FLT4): 1350 nM
- potency estimated from few doses (GAK): 92.1 nM
- potency estimated from few doses (GSK3A; compound concentrations: 100 nM and 1000 nM (sheet 'Samples'), CATDS: 1.64548846246832E-2): 197 nM
- potency estimated from few doses (GSK3B; compound concentrations: 100 nM and 1000 nM (sheet 'Samples'), CATDS: 1.50283486353895E-2): 242 nM
- potency estimated from few doses (MELK): 1790 nM
- potency estimated from few doses (NUAK1): 335 nM
- potency estimated from few doses (PAK4; compound concentrations: 100 nM and 1000 nM (sheet 'Samples'), CATDS: 1.1864346361446201E-2): 450 nM
- potency estimated from few doses (PKN1; compound concentrations: 100 nM and 1000 nM (sheet 'Samples'), CATDS: 8.1278223120285105E-3): 2200 nM
- potency estimated from few doses (PKN3 [1]; compound concentrations: 100 nM and 1000 nM (sheet 'Samples'), CATDS: 9.6016767734474606E-3): 940 nM
- potency estimated from few doses (Q6ZSR9): 479 nM
- potency estimated from few doses (RET): 373 nM
- potency estimated from few doses (SIK2; CATDS: 1.3915634821930201E-2): 291 nM

Compound: CCn1c(-c2nonc2N)nc2c(C#CC(C)(C)O)nc(OCCN)cc21.CCn1c(-c2nonc2N)nc2c(C#CC(C)(C)O)nc(OCCN)cc21.Cl.Cl [GSK902056A]
- potency estimated from few doses (GSK3A; [3]): 113 nM
- potency estimated from few doses (GSK3B; [3]): 136 nM
- potency estimated from few doses (PAK4; [3]): 677 nM
- potency estimated from few doses (PKN1; [3]): 85 nM
- IC50 (PKN3 [2]; read-out: Average, SD, n = 4): 99.2 nM
- IC50 (PKN3 [2]; read-out: Rep 1): 234 nM
- IC50 (PKN3 [2]; read-out: Rep 2): 56.5 nM
- IC50 (PKN3 [2]; read-out: Rep 3): 27 nM
- IC50 (PKN3 [2]; read-out: Rep 4): 79.2 nM

Compound: Cl.ON=C1CCc2cc(-c3nc(C4CCNCC4)[nH]c3-c3ccncc3)ccc21 [SB-614067-R]
- potency estimated from few doses (PKN3 [1]; [3]): 125 nM
- IC50 (PKN3 [2]; read-out: Average, SD, n = 4): 22900 nM
- IC50 (PKN3 [2]; read-out: Rep 1): 19100 nM
- IC50 (PKN3 [2]; read-out: Rep 2): 20600 nM
- IC50 (PKN3 [2]; read-out: Rep 3): 50100 nM
- IC50 (PKN3 [2]; read-out: Rep 4): 1840 nM

Compound: CCOc1nccc2c1nc(-c1nonc1N)n2CC [SB-737198]
- potency estimated from few doses (PKN3 [1]; compound concentrations: 100 nM and 1000 nM (sheet 'Samples'), CATDS: 0.243522946677111): 869 nM
- potency estimated from few doses (SIK2; CATDS: 0.197359346007206): 1500 nM
- IC50 (PKN3 [2]; read-out: Average, n = 4): > 50000 nM
- IC50 (PKN3 [2]; read-out: Rep 1): > 50000 nM
- IC50 (PKN3 [2]; read-out: Rep 2): > 50000 nM
- IC50 (PKN3 [2]; read-out: Rep 3): > 50000 nM
- IC50 (PKN3 [2]; read-out: Rep 4): > 50000 nM

Compound: COc1cc(Nc2ncc3c(C)nc(-c4cc5ccccc5[nH]4)n3n2)cc(OC)c1OC [GW869516X]
- potency estimated from few doses (CSNK2A1;CSNK2A3; CATDS: 0.461357463552929): 78.3 nM
- potency estimated from few doses (CSNK2A2; CATDS: 0.54570756078054605): 55.8 nM
